PubChem BioAssay AID686978 (National Center for Advancing Translational Sciences (NCATS), 2013)
Among all 420,000 compounds or so, about 64,000 (15%) were called active. About 27% were inconclusive and are not listed. The list is a sample of the results. Values without a mark were called inactive. The call rests on the fitted dose curve; in most records, active means well fitted inhibition curve with a large enough effect; inconclusive means small, poorly fitted or top-dose-only effect; inactive means flat fitted curve, though single readings scatter.

assay: qHTS for Inhibitors of human tyrosyl-DNA phosphodiesterase 1 (TDP1): qHTS in cells in absence of CPT; conditions: DT40 Tdp1-/- hTDP1 cells, no CPT, ATP luminescence, 48 h; activity change, negative = growth inhibition: at 46.2 µM (top of the series); further: nearly all actives have a fitted effect of over 55% in size
Method in brief: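 Stably hTDP1-transfected Tdp1-null chicken DT40 cells were treated with library compounds minus camptothecin and grown for at least 48 hr at 37 °C, after which cellular ATP was quantified by luminescence.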
On the % scale 0 is the no-effect control and ±100 the full control effect; potency means the concentration at half of the fitted maximal effect.

Compound	activity change, negative = growth inhibition [%]	Potency
O=C(NCC1CCCCC1)c1cc(S(=O)(=O)N2CCCCC2)ccc1N1CCOCC1	2.24	–
COc1cc(OC)cc(C2=Cc3ccccc3C(CC(=O)c3ccco3)N2c2ccc(-c3cnc(OC)nc3)cc2)c1 (stereo not drawn)	-20.1	–
O=C(Nc1ccccc1N1CCOCC1)c1csc2c1CCCC2	-4.52	–
COCCN(C(=O)C(C)N1C(=O)c2ccccc2C1=O)c1c(N)n(CC(C)C)c(=O)[nH]c1=O (stereo not drawn)	–	inactive
O=C(COc1ccccc1F)NC1CC1	-12.3	–
CC(C)CN1CCNC(=O)C1CC(=O)N(C)CC1CCOCC1 (stereo not drawn)	-16.4	–
CC(=O)C1=C(O)C(=O)N(c2ccc(Br)cc2)C1c1ccc([N+](=O)[O-])cc1 (stereo not drawn)	21.4	–
O=C(CCN1C(=O)C2CCCCC2C1=O)Nc1ccc(OC(F)F)cc1 (stereo not drawn)	-2.98	–
O=C(O)c1ccc2c(c1)C(=O)N(c1ccc(/C=C/C(=O)c3ccccc3)cc1)C2=O	12.3	–
Cc1ccc(NC(=O)C/C(N)=N/O)cc1Cl	-5.52	–
COCC(=O)N1CCC2(CCCN(c3ccccc3)C2)CC1	-15.7	–
COC(=O)C1NN=C(C(=O)c2ccc(Br)cc2)C1c1cccc(Br)c1 (stereo not drawn)	-18.6	–
COc1ccc(C(=O)Nc2ccnn2C2CCN(Cc3ccncc3)CC2)cc1	-9.39	–
CCCCNC(=O)OC(C)CNC(=O)OC (stereo not drawn)	12.1	–
CC(=O)c1cccc(-c2cnc3c(NC=O)cc(-c4ccccc4Oc4ccccc4)cn23)c1	–	14.6 µM (active)
COc1ccc(CCNCc2c(C(=O)O)c(C)n(Cc3cccc(C)c3)c2C)cc1OC	-25.8	–
Cc1nc(SCC(=O)N2CCN(c3ccccc3)CC2)[nH]c(=O)c1C	-8.2	–
O=c1c2cc([N+](=O)[O-])ccc2nc2n1CCC2	-13.8	–
COc1ccc(/C=N/n2nnnc2N)cc1OC	-7.02	–
COc1ccccc1CCn1c(=O)c(-c2cn(C)c3ccccc23)nc2cncnc21	3	–
CCCCC(=O)NC(c1ccc(OC)c(OC)c1)c1ccc2cccnc2c1O (stereo not drawn)	–	3.26 µM (active)

Compound	activity change, negative = growth inhibition [%]	Potency
O=C(CSc1nnc(-c2cccs2)n1-c1ccccc1)NCc1ccco1	-11.9	–
COc1cccc(-c2cc3nc(NCc4ccccc4OC)n(C)c(=O)c3s2)c1	–	20.6 µM (active)
COc1ccc(C2CC(c3ccc([N+](=O)[O-])cc3)=NN2C(C)=O)cc1 (stereo not drawn)	–	14.6 µM (active)
CCOC(=O)C1=CN(Cc2ccc(Br)cc2)S(=O)(=O)N(C)C1C (stereo not drawn)	-29.2	–
Cc1c(/C=N/N2C(=O)C3C4C=CC(C4)C3C2=O)c2ccccc2n1C (stereo not drawn)	-28.9	–
c1ccc2cc3[nH]c(CN4CCCCC4)nc3cc2c1	-10.7	–
CCCCOc1ccc(C(=O)NCC(=O)OCC(=O)c2c(N)n(C)c(=O)n(C)c2=O)cc1	-16.3	–
CCN(CC(=O)Nc1ccc(OC)cc1)C(=O)CSCc1ccc(C)cc1	-21.7	–
Cc1cc(O)c(C2(O)C(=O)Nc3ccccc32)cc1C (stereo not drawn)	-2.69	–
COc1ccc2c(CC(=O)NNC(=O)c3ccccc3F)coc2c1	-3.08	–
Cc1ccc(S(=O)(=O)N(C)C)cc1NC(=O)c1ccccc1Br	-10.6	–
COc1cccc(/C=C2\C=C(c3ccc(C)cc3)OC2=O)c1OC(C)=O	-5.6	–
O=C(CCc1ccccc1Cl)Nc1ccc(S(=O)(=O)Nc2nccs2)cc1	-3.57	–
Cc1ccc(-c2ccc(C3=CC(=O)CC(C)(C)C3=O)cc2)cc1	-100	–
CN(C)S(=O)(=O)c1cccc(NC(=O)COC(=O)/C=C/c2cccs2)c1	-17.5	–
CC1Cc2cc(/C(O)=C3\C(=O)C(=O)N(Cc4cccnc4)C3c3ccccc3F)ccc2O1 (stereo not drawn)	37.3	–
O=S(=O)(c1ccc2nc(N3CCN(c4cccc(Cl)c4)CC3)ccc2c1)N1CCCCC1	-1.01	–
COc1ccc(-n2c(=O)c(-c3cn(C)c4ccccc34)nc3cnc(OC)nc32)cc1	-3.92	–
Oc1ccc2ccccc2c1C=Nc1ccccc1	-14.9	–
COc1ccc2c(C)c(CCC(=O)NC3CC3)c(=O)oc2c1C	–	16.4 µM (active)
CCN(Cc1ccccc1)S(=O)(=O)c1cc(C(=O)O)ccc1OC	4.3	–

Compound	activity change, negative = growth inhibition [%]	Potency
Oc1ccc(N=Cc2sc3ccccc3c2Cl)cc1	–	10.3 µM (active)
COCCN(C(=O)CCC(=O)Nc1nccs1)C(C(=O)NC(C)(C)C)c1ccc(Cl)cc1 (stereo not drawn)	-20.2	–
COc1ccc(CC(=O)Nc2c3c(nn2-c2cccc(Cl)c2)CS(=O)C3)cc1 (stereo not drawn)	-24.1	–
CN(C)CCSc1nc(N)c2c3c(sc2n1)COC(C)(C)C3	-19.5	–
COC(=O)c1ccc(C2C(Oc3ccccc3C)C(=O)N2CCc2ccc(OC)c(OC)c2)cc1 (stereo not drawn)	–	14.6 µM (active)
CCN(CC)c1cc(NC2CCCCC2)c2c3c(onc13)-c1ccccc1C2=O	–	18.4 µM (active)
O=C(COC(=O)c1n[nH]c2ccccc12)NCc1ccccc1	-3.5	–
Cc1nnc(SCC(=O)Nc2cccc(N)c2)n1-c1ccccc1	-23.3	–
NNC(=O)c1nnn(-c2nonc2N)c1CN1CCCC1	-26.6	–
O=C(NCCN=C1NS(=O)(=O)c2ccccc21)c1ccc(S(=O)(=O)N2CCOCC2)cc1	-8	–
COc1ccccc1CN1CCC(CNC(=O)c2cnn(-c3cccc(Cl)c3)c2C2CCN(C(=O)OC(C)(C)C)CC2)CC1	–	5.8 µM (active)
CCc1ccc(OC(C)C(=O)Nc2ccc(S(=O)(=O)Nc3cc(C)on3)cc2)cc1 (stereo not drawn)	-3.93	–
c1ccc(C(c2ccccc2)N2CCN(Cc3nnnn3C3CCCCC3)CC2)cc1	–	20.6 µM (active)
Cc1cccc(-c2ncc(CN3CCC(CO)(CCCc4ccccc4)CC3)cn2)c1	–	23.1 µM (active)
COc1ccc(CCNc2cc(N3CCN(C(=O)c4ccccc4OC)CC3)ccc2[N+](=O)[O-])cc1OC	–	9.2 µM (active)
C/C(=N\NC(=O)CC(C)C)c1c(C(F)(F)F)[nH]n(-c2nc3ccccc3s2)c1=O	-8.53	–
CN(c1ccccc1)S(=O)(=O)c1ccc(Cl)c(C(=O)OCC(=O)NCc2ccco2)c1	0.341	–
CCOC(=O)c1ccc(NC(=O)CSc2nc3c([nH]c4ccccc43)c(=O)n2C)cc1	–	9.2 µM (active)
CN(CCN1CCOCC1)Cc1nc(-c2ccc3c(c2)OCO3)no1	2.13	–
CN(C)S(=O)(=O)c1ccc(N2CCCC2)c(C(=O)NCc2ccccc2)c1	-10.8	–
Cc1cc(SCc2c(F)cccc2Cl)nc(=O)[nH]1	-21.7	–
